Laboratory results from PubChem BioAssay AID588850 (Sanford-Burnham Center for Chemical Genomics, 2011).
Several values for one entry are separate records, joined by “and”; a condition that tells them apart may be missing. Equal values may be shown once. Among all 360,000 compounds or so, about 3,100 (0.86%) were called active.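 The calls were made as follows: active = at least 50% inhibition at 5 µM, scaled per plate between neutral and stimulator controls; inactive = the rest.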 The entries come from a sample that favours actives as a whole.

experiment: NF-kB reporter blockers in CF airway cells – cell-based, GFP fluorescence, uHTS, primary screen (AID 588850); conditions: KKLEB NF-kB-GFP reporter, PAF-induced, GFP fluorescence overnight; at 5 µM; hits give high values;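 also: PAF is a Pseudomonas aeruginosa culture filtrate used as stimulus; plate controls were PAF-stimulated DMSO wells for no effect and unstimulated DMSO wells for full effect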

inhibition, active:
CC(C)OC(=O)c1ccc(NCc2cc(O)ccc2O)cc1Cl 86.3%, O=C(NC1=CC(=O)c2ccccc2C1=O)c1ccccc1 84.9%, O=C(Nc1ccc(Cl)cc1)Nc1nnc(/C=C/c2ccccc2)s1 51.2%, COc1ccc(C(C#N)=C2C=CC(=NO)c3ccccc32)cc1 84.7%, CN1c2ccc(C=O)c3c(C=O)ccc(c23)N(C)C1(C)C 88%, c1nnc2c3c4c(sc3ncn12)CCC4 59%, COc1ccc(CN(C)C(=O)c2cc(-c3ccc(C)cc3C)nc3ccccc23)c(OC)c1OC 67.1%, Cc1ccc(NC(=O)Nc2nnc(-c3ccncc3)s2)cc1 68%, COc1ccc(NC(=O)c2cc(-c3cc(OC)c(OC)c(OC)c3)nc3ccccc23)c(OC)c1 60.9%, CC(C)C[C@H]1CNC(=S)N1C[C@H]1CCCN1C[C@H](Cc1ccc(O)cc1)N1C[C@H](Cc2ccc(O)cc2)N(CC2CCCCC2)C1=S 65.6%, O=C(OC12CC3CC(CC(C3)C1)C2)c1ccc(NCc2cc(O)ccc2O)cc1 60.3%, COc1ccc(-c2ccc(CN3C(CC(C)C)C(=O)N(Cc4cn(CC5CCCCC5)nn4)CCS3(=O)=O)cc2)cn1 (configuration not stated) 66.1%, O=C1C=CC(=O)N1c1ccc(N2CCCCC2)cc1 67%, O=C(/C(=C/c1cccc(Cl)c1)c1nc2ccccc2[nH]1)c1ccccc1 82.3%, CCSc1nsc(NC(=O)Nc2cccc(C(C)=O)c2)n1 86.3%, O=C(c1cccnc1)N(c1cc2sc(=O)oc2c2ccccc12)S(=O)(=O)c1ccccc1 67%, Cc1ccc(CCC(=O)Nc2ncc(Cc3cc(Cl)ccc3Cl)s2)o1 64%, C=C(C)C(=O)O[C@H]1C/C(C)=C\C(=O)/C=C(\C)[C@H](O)[C@@H]2OC(=O)C(=C)[C@@H]21 74.1%

inhibition, inactive:
Cc1ccc(NC(=O)[C@H](Cc2ccccc2)NC(=O)CC[C@H]2O[C@@H](n3ccc(=O)[nH]c3=O)[C@H](O)[C@@H]2O)cc1C -33.7%, COc1ccc(NC(=O)CSCc2ccc([N+](=O)[O-])cc2)cc1OC 2.8%, COc1ccc(S(=O)(=O)N2CCN(CC(=O)N3CCNC3=O)CC2)cc1OC 0.2%, Cc1cc(Br)cn2c(Cc3cccc(F)c3)c(-c3cccc(Br)c3)nc12 47.6%, Cc1nnc(NC(=O)CCC(=O)N2CCC(C)CC2)s1 8.8%, O=C(CCc1ccc(O)cc1)NN=Cc1cc(Br)ccc1O -5%, CC(CN1CCCCC1)OC(=O)c1ccccc1Cl (configuration not stated) -7.9%, O=C(Nc1cccc2ccccc12)c1onc2c1CCCC2 -10.2%, COc1cccc(C(O)c2nc(-c3ccc(C)c(C)c3)cs2)c1 (configuration not stated) 17.1%, O=C(Cn1c(NCCO)nc2ccccc21)c1ccc(Cl)cc1Cl 1.6%, CC(C)(C)C(=O)CCN1C(=O)C2(OCCO2)c2ccccc21 -2.6%, COC(=O)c1scc(C)c1NC(=O)CSc1ccc(Cl)cc1 -3.3%, Cc1nc2sccn2c(=O)c1S(=O)(=O)NCCc1ccccc1 -12.2%, COc1cc(C(C(=O)NC2CCCC2)N(Cc2ccccc2)C(=O)c2snc(C(N)=O)c2N)ccc1O (configuration not stated) -3.3%, Cc1ccc(NC(=O)CSc2nnc(CNC(=O)c3ccccc3F)o2)cc1 -6.4%, COc1ccc(S(=O)(=O)/N=C2\C=C(NS(=O)(=O)c3ccccc3)C(=O)c3ccccc32)cc1 45%, CCOC(=O)c1ccc(-c2ccc3ncnc(N(C)Cc4sccc4C)c3c2)o1 32.3%, CCN(C(=O)c1ccc(Br)cc1)c1ccccc1 21.8%, CC1(C)O[C@@H]2[C@H](O1)[C@@H](CO)O[C@H]2n1c(N2CCCCC2)nc2c(N)ncnc21 7.1%, COc1cc(C(=O)OC(C)C(=O)NCC2CCCCC2)cc(NC(=O)c2ccco2)c1OC (configuration not stated) -5.7%, CN(CC(=O)NCCc1ccccn1)S(=O)(=O)c1ccc(Cl)cc1 -8%, CCOC(=O)C1=C(CC)Nc2ccccc2N=C1N -14.1%, CCN1C(=O)c2cccc3c(S(=O)(=O)Nc4ccccc4O)ccc1c23 -71.5%, COCOCCn1cc(CN2CCS(=O)(=O)N(Cc3ccc(-c4cccc(N(C)C)c4)cc3)C(CC(C)C)C2=O)nn1 (configuration not stated) 6.3%, COc1ccc(C(N)c2csc(NC(=O)Nc3cccc(C(F)(F)F)c3)n2)cc1 (configuration not stated) 24.7%, CC(=O)c1cccc(NC(=S)N2CCN(S(C)(=O)=O)CC2)c1 -11.2%, CC(C)(C)NC(=O)Cn1c(SCC(=O)Nc2nccs2)nc2ccccc21 -6.3%, COC(=O)[C@@H]1C[C@H]2CC[C@H](O)C[C@H]2N1Cc1ccc(N2CCN(C)CC2)cc1 0.1%, CC(=O)c1cccc(-c2cnc3c(NC=O)cc(-c4ccc(N5CCN(C)CC5)cc4)cn23)c1 22.9%, Clc1ccc(Cn2ncc3c(NCc4cccnc4)ncnc32)cc1 -7.9%, CCN(CC)S(=O)(=O)c1ccc2[nH]c(=O)cc(C(=O)N(C)C3CCS(=O)(=O)C3)c2c1 (configuration not stated) -1.3%, N#CC1(C#N)C(C(=O)C23CC4CC(CC(C4)C2)C3)C12CCOCC2 (configuration not stated) 12.2%, CCOc1ccc(S(=O)(=O)NCCC(=O)NNC(=O)c2ccc(F)cc2)cc1 9.6%, COc1cc(NC(=O)c2cncc(-c3ccc(C#N)cc3)c2)cc(C(=O)Nc2cccc(C(F)(F)F)c2)c1 -39% and -21.4%, COc1ccc(/C(N)=N/OC(=O)Cc2ccccc2)cc1 -28%, Cc1cc(NC(=O)CS(=O)(=O)c2cn(C)c3ccccc23)no1 -0.5%, O=C(NC1(C(F)(F)F)N=C2SCCN2C1=O)c1ccco1 (configuration not stated) 3.6%, CC(C)(C)OC(=O)NCCCCCC(=O)N/N=C/c1coc2ccccc2c1=O 4.1%, CCNC(=O)C1CCCN(C(=O)c2cc(F)ccc2C)CC1 (configuration not stated) -17.2%, Cc1ccc(S(=O)(=O)N2C3C=CC(C3)C2C(=O)O)cc1 (configuration not stated) 1.4%, COc1cc(C(O)c2nc(-c3cccc(C(=O)O)c3)cs2)ccc1F (configuration not stated) 12.4%, CCN1CCC2(CC1)N=C(c1ccc(F)cc1)C(=S)N2C(=O)c1ccc(C)cc1 18%, CCN(CC)CCCNC(=O)c1cn(C)c2ccc(S(=O)(=O)N(C)C3CCCCC3)cc2c1=O 9.2%, CCOC(=O)c1c(C)[nH]c(C)c1C(=O)CSc1nc(N)cc(N)n1 -5.9%, O=C(NCc1ccc(F)cc1)c1cc(C2CCCCN2C(=O)c2ccccn2)on1 (configuration not stated) 4.9%, CCN(C(=O)CSc1nnnn1-c1ccccc1OC)C1CCS(=O)(=O)C1 (configuration not stated) 6%, O=c1c2c(ncn1Cc1ccccc1)nc1n2CCC1 1.3%, Cc1sc2nc(CC(N)=O)[nH]c(=O)c2c1-c1ccccc1 -3.2%, COc1ccccc1N1CCN(C(=O)c2ccc(NC3=NC4CS(=O)(=O)CC4S3)cc2)CC1 (configuration not stated) -7.3%, O=c1[nH]c(/C=C/c2cccc(Br)c2)nc2ccccc12 20.4%, Cc1ccc(C(O)c2ncc(-c3ccccc3F)[nH]2)cc1F (configuration not stated) -1.5%, CC(OC(=O)CNC(=O)c1ccc(Cl)c([N+](=O)[O-])c1)C(=O)NCc1ccco1 (configuration not stated) 5.2%, Cc1cccc(C)c1NC(=S)N(Cc1cccnc1)Cc1ccccc1Cl -1.1%, COCCNC(=O)c1ccc2c(c1)ncn2-c1ccc(C)c(Cl)c1 -3.6%, Cc1ccnc(NS(=O)(=O)c2ccc(NC(=O)c3ccc(S(=O)(=O)N(C)C)cc3)cc2)n1 2.1%, CC(C)Cn1cnc2c1c(=O)n(CC(O)c1ccccc1)c(=O)n2CC(C)C (configuration not stated) 9%, NC(=O)c1nsc(C(=O)N(CC(=O)NCc2ccc(F)cc2)Cc2ccco2)c1N 6.2%, Cc1cccc(C)c1NC(=O)CCS(=O)(=O)c1cccc2nsnc12 -15.6%, CCCCn1c(N)c(N(CC(C)C)C(=O)c2ccc(Br)o2)c(=O)[nH]c1=O -29%, COc1cc(C(=O)NCCOC(=O)c2cccc(N(C)C)c2)cc(OC)c1OC 3.4%, Oc1cccc2cc(-c3ccncc3)cnc12 13.6%, O=C(Nc1ccc(S(=O)(=O)N2CCCCCC2)cc1)c1c(F)cccc1F -20.3%, COC(c1ccccc1)(c1ccccc1)C(Oc1nc(C)cc(C)n1)C(=O)O (configuration not stated) 3.3%, O=Cc1ccc(OCc2cn3ccccc3n2)cc1 -22.3%, Cn1cc([N+](=O)[O-])c(C(=O)Nc2ccc3c(c2)OCCO3)n1 15.1%, CCOC(=O)c1cc(C(=O)Nc2ccc(S(=O)(=O)Nc3ccc(OC)cc3)cc2)nn1C -4.7%, O=C(Nc1cc(S(=O)(=O)N2CCCCC2)ccc1Cl)C1COc2ccccc2O1 (configuration not stated) 24.5%, CC(C#N)(NC(=O)CN1CCN(S(=O)(=O)c2cc(C(F)(F)F)ccc2Cl)CC1)C1CC1 (configuration not stated) 17.9%, N#CC1(Nc2ccc(-c3ccc(Cl)cc3)cc2)CCCC1 -34.4%, Oc1c(C(c2cccs2)N2CCN(c3ccc(F)cc3)CC2)sc2ncnn12 (configuration not stated) 17.4%, CCOC(=O)c1c(NC(=O)CSc2nccc(=O)[nH]2)sc(C)c1C -8.3%, Cc1ccc(C(=O)CCC(=O)N(C)CC(=O)Nc2c(Cl)cccc2Cl)cc1 -7.8%, CC12CCC(=O)C=C1CCC1C2C(O)CC2(C)C1CCC2(O)C(O)CO (configuration not stated) 24.8%, C[C@H]1CC[C@]2(O[C@@H](CCO)C[C@@H](O)[C@@H]2O)O1 -22.2%
